# Measurements taken from PMC5540273 (PLoS ONE, 2017).
# Where “and” joins values, the source holds several entries; their conditions need not be identical. Equal values may be shown once. Read-outs that look alike come from different tables or passages of the source.
# Key:
# [1] = test system: T1, p38-alpha
# T1 construct: gene MAPK14
# [2] = test system: AAK1; conditions: concentration: 1 μM, replicates: in singlicate; n = 1
# [3] = test system: ABL1-nonphosphorylated; conditions: concentration: 1 μM, replicates: in singlicate, n = 1
# [4] = test system: ABL1-phosphorylated; conditions: concentration: 1 μM, replicates: in singlicate, n = 1
# [5] = test system: ABL2; conditions: concentration: 1 μM, replicates: in singlicate, n = 1
# [6] = test system: ACVR1B; conditions: concentration: 1 μM, replicates: in singlicate; n = 1
# [7] = test system: ACVR1; conditions: concentration: 1 μM, replicates: in singlicate; n = 1
# [8] = test system: ACVR2A; conditions: concentration: 1 μM, replicates: in singlicate; n = 1
# [9] = test system: ACVR2B; conditions: concentration: 1 μM, replicates: in singlicate; n = 1
# [10] = test system: ACVRL1; conditions: concentration: 1 μM, replicates: in singlicate; n = 1
# [11] = test system: T2, ADCK3; conditions: concentration: 1 μM, replicates: in singlicate, n = 1
# T2 construct: gene CABC1
# [12] = test system: ADCK4; conditions: concentration: 1 μM, replicates: in singlicate, n = 1
# [13] = test system: AKT1; conditions: concentration: 1 μM, replicates: in singlicate; n = 1
# [14] = test system: AKT2; conditions: concentration: 1 μM, replicates: in singlicate, n = 1
# [15] = test system: WNK4
# [16] = test system: T3, YSK4
# T3 construct: gene MAP3K19
# 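Throughout, for %Inh: KINOMEscan kinase panel screen.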
# 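Throughout, for Kd: kd values determined as follow-up on hits from a single-replicate KINOMEscan panel screen.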
structure (smiles),measurement,setting,value
CNc1nccc(-c2c(-c3ccc(F)cc3)ncn2C2CCN(C)CC2)n1 [SB-222903],Kd,[1],53 nM
same,%Inh,[2],0%
same,%Inh,[3],34%
same,%Inh,[4],6%
same,%Inh,[5],0%
same,%Inh,[6],0%
same,%Inh,[7],0%
same,%Inh,[8],0%
same,%Inh,[9],0%
same,%Inh,[10],0%
same,%Inh,[11],0%
same,%Inh,[12],22%
same,%Inh,[13],0%
same,%Inh,[14],2%
Nc1nc(-c2ccc3c(N)n[nH]c3c2)cc(N2CCC[C@@H](C(=O)Nc3ccccc3)C2)n1.O=C(O)C(F)(F)F.O=C(O)C(F)(F)F [GSK2288359],%Inh,[2],38%
same,%Inh,[3],0%
same,%Inh,[4],0%
same,%Inh,[5],0%
same,%Inh,[6],0%
same,%Inh,[7],0%
same,%Inh,[8],0%
same,%Inh,[9],0%
same,%Inh,[10],0%
same,%Inh,[11],0%
same,%Inh,[12],11%
same,%Inh,[13],0%
same,%Inh,[14],7%
Nc1nc(-c2cccnc2)c(-c2ccnc3ccccc23)s1 [GW684083],%Inh,[2],57%
same,%Inh,[3],0%
same,%Inh,[4],0%
same,%Inh,[5],12%
same,%Inh,[6],10%
same,%Inh,[7],32%
same,%Inh,[8],0%
same,%Inh,[9],0%
same,%Inh,[10],12%
same,%Inh,[11],24%
same,%Inh,[12],45%
same,%Inh,[13],0%
same,%Inh,[14],1%
Cc1ccc(C)c(NC(=O)NCCNc2ccnc(Nc3ccc(F)cc3)n2)c1 [GSK1379878],%Inh,[2],63%
same,%Inh,[3],0%
same,%Inh,[4],0%
same,%Inh,[5],0%
same,%Inh,[6],0%
same,%Inh,[7],0%
same,%Inh,[8],0%
same,%Inh,[9],0%
same,%Inh,[10],0%
same,%Inh,[11],0%
same,%Inh,[12],10%
same,%Inh,[13],0%
same,%Inh,[14],0%
Nc1n[nH]c2nnc(-c3ccccc3)cc12 [SB-517389],%Inh,[2],16%
same,%Inh,[3],11%
same,%Inh,[4],5%
same,%Inh,[5],13%
same,%Inh,[6],0%
same,%Inh,[7],16%
same,%Inh,[8],0%
same,%Inh,[9],4%
same,%Inh,[10],0%
same,%Inh,[11],6%
same,%Inh,[12],16%
same,%Inh,[13],0%
same,%Inh,[14],13%
Oc1ccc2ncnc(Nc3ccc(OCc4ccccc4)cc3)c2c1 [GI262866],%Inh,[2],0%
same,%Inh,[3],0%
same,%Inh,[4],0%
same,%Inh,[5],7%
same,%Inh,[6],0%
same,%Inh,[7],0%
same,%Inh,[8],0%
same,%Inh,[9],9%
same,%Inh,[10],0%
same,%Inh,[11],0%
same,%Inh,[12],0%
same,%Inh,[13],0%
same,%Inh,[14],9%
NC(=O)c1sc(-n2cnc3ccccc32)cc1OCc1ccccc1F [GSK1024306],Kd,[1],280 nM
same,%Inh,[2],45%
same,%Inh,[3],0%
same,%Inh,[4],0%
same,%Inh,[5],8%
same,%Inh,[6],0%
same,%Inh,[7],0%
same,%Inh,[8],0%
same,%Inh,[9],2%
same,%Inh,[10],0%
same,%Inh,[11],5%
same,%Inh,[12],7%
same,%Inh,[13],0%
same,%Inh,[14],0%
O=C(c1ccc(-c2cc(-c3c[nH]nc3-c3ccccn3)ccn2)cc1)N1CCCC1 [GW792479],%Inh,[2],12%
same,%Inh,[3],74%
same,%Inh,[4],59%
same,%Inh,[5],0%
same,%Inh,[6],77%
same,%Inh,[7],0%
same,%Inh,[8],11%
same,%Inh,[9],22%
same,%Inh,[10],0%
same,%Inh,[11],27%
same,%Inh,[12],0%
same,%Inh,[13],2%
same,%Inh,[14],0%
COc1ccc(Nc2nccc(N3CCC(NC(=O)c4cccc(NC(C)=O)c4)C3)n2)cc1 (stereo not drawn) [GSK1379732],Kd,[15],> 10000 nM
same,%Inh,[2],17%
same,%Inh,[3],0%
same,%Inh,[4],0%
same,%Inh,[5],0%
same,%Inh,[6],0%
same,%Inh,[7],6%
same,%Inh,[8],0%
same,%Inh,[9],0%
same,%Inh,[10],2%
same,%Inh,[11],8%
same,%Inh,[12],36%
same,%Inh,[13],0%
same,%Inh,[14],14%
COc1ccc(NC(=O)c2ccc(-c3cc(-c4nnc(C)o4)ccc3C)cc2)cc1 [GW595885],Kd,[1],180 nM
same,%Inh,[2],0%
same,%Inh,[3],0%
same,%Inh,[4],0%
same,%Inh,[5],16%
same,%Inh,[6],0%
same,%Inh,[7],0%
same,%Inh,[8],0%
same,%Inh,[9],5%
same,%Inh,[10],0%
same,%Inh,[11],0%
same,%Inh,[12],28%
same,%Inh,[13],0%
same,%Inh,[14],0%
COc1ccc(-c2nc3n(c2-c2ccncc2)CCC3)cc1 [SKF-104493],Kd,[16],> 10000 nM
same,Kd,[1],220 nM and 130 nM
same,%Inh,[2],0%
same,%Inh,[3]; 1 µM,51% and 2%
same,%Inh,[4]; 1 µM,20% and 0%
same,%Inh,[5]; 1 µM,5% and 0%
same,%Inh,[6],19%
same,%Inh,[7],0%
same,%Inh,[8],0%
same,%Inh,[9],0%
same,%Inh,[10],0%
same,%Inh,[11]; 1 µM,0% and 6%
same,%Inh,[12]; 1 µM,12% and 6%
same,%Inh,[13],0%
same,%Inh,[14]; 1 µM,0% and 3%
CCc1nc(-c2cccc(C)c2)c(-c2ccnc(NC(=O)c3ccccc3)c2)s1,%Inh,[2],2%
same,%Inh,[3],24%
same,%Inh,[4],0%
same,%Inh,[5],27%
same,%Inh,[6],12%
same,%Inh,[7],0%
same,%Inh,[8],0%
same,%Inh,[9],0%
same,%Inh,[10],0%
same,%Inh,[11],17%
same,%Inh,[12],20%
same,%Inh,[13],0%
same,%Inh,[14],13%
Nc1nc(-c2ccccn2)c(-c2ccnc3ccccc23)s1 [GW548057],Kd,[15],> 10000 nM
same,%Inh,[2],1%
same,%Inh,[3],28%
same,%Inh,[4],26%
same,%Inh,[5],14%
same,%Inh,[6],59%
same,%Inh,[7],18%
same,%Inh,[8],0%
same,%Inh,[9],56%
same,%Inh,[10],0%
same,%Inh,[11],9%
same,%Inh,[12],44%
same,%Inh,[13],0%
same,%Inh,[14],0%
Cl.c1ccc(Cn2ccc3cc(Nc4ncnc5ccccc45)ccc32)cc1 [GW275568],%Inh,[2],17%
same,%Inh,[3],0%
same,%Inh,[4],30%
same,%Inh,[5],0%
same,%Inh,[6],0%
same,%Inh,[7],10%
same,%Inh,[8],2%
same,%Inh,[9],16%
same,%Inh,[10],0%
same,%Inh,[11],24%
same,%Inh,[12],4%
same,%Inh,[13],3%
same,%Inh,[14],12%
